The supplement of paper PMC10037445
The full ranking holds about 2,900 compounds; the median of “NF-kB SEAP reporter activity, fold change vs agonist alone” is about 0.99, and the highest 2% start at about 2.6. Many of the other results were omitted from the sample, so the highest values are more common in it than they were.

How the values were obtained:
RAW-Dual [1] = assay: NF-kB SEAP reporter activity, fold change vs agonist alone; higher = enhanced NF-kB activity; conditions: library stock concentration (final ~1000-fold dilution): 10 mM
Summary of the method: (§1)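 RAW-Dual macrophages (50,000 cells/well in DMEM, 384-well plates) received 50 nL of library stock by pin tool, then a PRR agonist 1 h later, and were kept at 37 °C, 5% CO2. After 20 hours, supernatant was read for IRF by QuantiLuc luminescence and for NF-κB by QuantiBlue absorbance at 620 nm. Reporter activity is fold change over agonist-alone wells. Cytotoxic wells had IncuCyte confluency below 70% of agonist controls in both mask sets.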

RAW-Dual [2] = assay: NF-kB SEAP reporter activity, fold change vs agonist alone; cytotoxicity flag (confluency mask): not cytotoxic; higher = enhanced NF-kB activity
Summary of the method: as §1

RAW-Dual [3] = assay: NF-kB SEAP reporter activity, fold change vs agonist alone; cytotoxicity flag (confluency mask): cytotoxic (confluency <70% of control); higher = enhanced NF-kB activity
Summary of the method: as §1

[4] = cytotoxicity flag (confluency mask): not cytotoxic, agonist: Imiquimod (TLR7) […]
[5] = cytotoxicity flag (confluency mask): not cytotoxic, agonist: MPLA (TLR4) […]
[6] = agonist: ODN 1826 (TLR9) 0.5 ug/mL
[7] = agonist: Pam2CSK4 (TLR2/6) 0.1 ug/mL
[8] = agonist: Pam3CSK4 (TLR2/1) 0.1 ug/mL
[9] = cytotoxicity flag (confluency mask): cytotoxic (confluency <70% of control), agonist: Imiquimod (TLR7) […]
[10] = cytotoxicity flag (confluency mask): cytotoxic (confluency <70% of control), agonist: MPLA (TLR4) […]

With O=C(NC1=CC(=O)[C@@H]2O[C@@H]2[C@@H]1O)c1ccccc1O the “NF-kB SEAP reporter activity” value (RAW-Dual [1]; [4]) was 0.849 and the “NF-kB SEAP reporter activity” value (RAW-Dual [1]; [5]) was 0.949.

With CS(=O)(=O)O.O=C(OC1CC2CC3CC(C1)N2CC3=O)c1c[nH]c2ccccc12 (stereo not given) the “NF-kB SEAP reporter activity” value (RAW-Dual [1]; [4]) was 0.712 and the “NF-kB SEAP reporter activity” value (RAW-Dual [1]; [5]) was 0.75.

For CS(=O)(=O)O.O=C(OC1CC2CC3CC(C1)N2CC3=O)c1c[nH]c2ccccc12 (stereo not given) (library stock concentration (final ~1000-fold dilution): 10 mM), the “NF-kB SEAP reporter activity” value (RAW-Dual [2]; agonist: LPS (TLR4) 0.1 ug/mL) was 0.646, the “NF-kB SEAP reporter activity” value (RAW-Dual [2]; [6]) was 0.571 and the “NF-kB SEAP reporter activity” value (RAW-Dual [2]; [7]) was 0.906. The “NF-kB SEAP reporter activity” value (RAW-Dual [2]; [8]) was 0.497.

In the case of CCNC(=O)C#Cc1ccc2c(c1)NC(=O)/C2=C(\Nc1ccc(CN(C)C)cc1)c1ccccc1, the “NF-kB SEAP reporter activity” value (RAW-Dual [1]; [9]) is reported as 0.134 and the “NF-kB SEAP reporter activity” value (RAW-Dual [1]; [10]) is reported as 0.297.

In the case of CCNC(=O)C#Cc1ccc2c(c1)NC(=O)/C2=C(\Nc1ccc(CN(C)C)cc1)c1ccccc1 (library stock concentration (final ~1000-fold dilution): 10 mM), the “NF-kB SEAP reporter activity” value (RAW-Dual [3]; agonist: LPS (TLR4) 0.1 ug/mL) is reported as 0.241, the “NF-kB SEAP reporter activity” value (RAW-Dual [3]; [6]) is reported as 0.173 and the “NF-kB SEAP reporter activity” value (RAW-Dual [3]; [7]) is reported as 0.074. The “NF-kB SEAP reporter activity” value (RAW-Dual [3]; [8]) was 0.121.

With CCN(CC)CCOc1ccc(Nc2ncc3cc(-c4c(Cl)cccc4Cl)c(=O)n(C)c3n2)cc1 the “NF-kB SEAP reporter activity” value (RAW-Dual [1]; [9]) was 0.492 and the “NF-kB SEAP reporter activity” value (RAW-Dual [1]; [10]) was 0.332.

For C=CCn1c(=O)c2cnc(Nc3ccc(N4CCN(C)CC4)cc3)nc2n1-c1cccc(C(C)(C)O)n1, the “NF-kB SEAP reporter activity” value (RAW-Dual [1]; [9]) was 1.14 and the “NF-kB SEAP reporter activity” value (RAW-Dual [1]; [10]) was 0.798.

With C=CCn1c(=O)c2cnc(Nc3ccc(N4CCN(C)CC4)cc3)nc2n1-c1cccc(C(C)(C)O)n1 (library stock concentration (final ~1000-fold dilution): 10 mM) the “NF-kB SEAP reporter activity” value (RAW-Dual [3]; agonist: LPS (TLR4) 0.1 ug/mL) was 0.933, the “NF-kB SEAP reporter activity” value (RAW-Dual [3]; [6]) was 0.203 and the “NF-kB SEAP reporter activity” value (RAW-Dual [3]; [7]) was 0.914. For the same compound, the “NF-kB SEAP reporter activity” value (RAW-Dual [3]; [8]) was 1.07.

For C=CC(=O)Nc1cccc(Sc2nc(Nc3ccc(N4CCN(C)CC4)cc3)ncc2Cl)c1 (library stock concentration (final ~1000-fold dilution): 10 mM), the “NF-kB SEAP reporter activity” value (RAW-Dual [2]; agonist: LPS (TLR4) 0.1 ug/mL) was 0.254, the “NF-kB SEAP reporter activity” value (RAW-Dual [2]; [6]) was 0.205 and the “NF-kB SEAP reporter activity” value (RAW-Dual [2]; [7]) was 0.0814. For the same compound, the “NF-kB SEAP reporter activity” value (RAW-Dual [2]; [8]) was 0.268.

In the case of Cc1cnc(Nc2ccc(OCCN3CCCC3)cc2)nc1Nc1cccc(S(=O)(=O)NC(C)(C)C)c1, the “NF-kB SEAP reporter activity” value (RAW-Dual [1]; [9]) is reported as 3.13 and the “NF-kB SEAP reporter activity” value (RAW-Dual [1]; [10]) is reported as 2.73.

In the case of CCN(CC)CCOc1ccc(Nc2ncc3cc(-c4c(Cl)cccc4Cl)c(=O)n(C)c3n2)cc1 (library stock concentration (final ~1000-fold dilution): 10 mM), the “NF-kB SEAP reporter activity” value (RAW-Dual [3]; agonist: LPS (TLR4) 0.1 ug/mL) is reported as 0.238, the “NF-kB SEAP reporter activity” value (RAW-Dual [3]; [6]) is reported as 0.236 and the “NF-kB SEAP reporter activity” value (RAW-Dual [3]; [7]) is reported as 0.0747. For the same compound, the “NF-kB SEAP reporter activity” value (RAW-Dual [3]; [8]) was 0.145.

With C=CC(=O)Nc1cccc(Nc2nc(Nc3ccc(OCCOC)cc3)ncc2F)c1 the “NF-kB SEAP reporter activity” value (RAW-Dual [1]; [4]) was 1.11 and the “NF-kB SEAP reporter activity” value (RAW-Dual [1]; [5]) was 1.69.

With Cc1cnc(Nc2ccc(N3CCN(C)CC3)cc2)nc1Nc1cccc(S(=O)(=O)NC(C)(C)C)c1 (library stock concentration (final ~1000-fold dilution): 10 mM) the “NF-kB SEAP reporter activity” value (RAW-Dual [2]; agonist: LPS (TLR4) 0.1 ug/mL) was 7, the “NF-kB SEAP reporter activity” value (RAW-Dual [2]; [6]) was 0.913 and the “NF-kB SEAP reporter activity” value (RAW-Dual [2]; [7]) was 2.15. For the same compound, the “NF-kB SEAP reporter activity” value (RAW-Dual [2]; [8]) was 0.84.

For Cc1cnc(Nc2ccc(OCCN3CCCC3)cc2)nc1Nc1cccc(S(=O)(=O)NC(C)(C)C)c1 (library stock concentration (final ~1000-fold dilution): 10 mM), the “NF-kB SEAP reporter activity” value (RAW-Dual [3]; agonist: LPS (TLR4) 0.1 ug/mL) was 4.34, the “NF-kB SEAP reporter activity” value (RAW-Dual [3]; [6]) was 1.22 and the “NF-kB SEAP reporter activity” value (RAW-Dual [3]; [7]) was 2.05. For the same compound, the “NF-kB SEAP reporter activity” value (RAW-Dual [3]; [8]) was 3.55.

For C=CC(=O)Nc1cccc(Nc2nc(Nc3ccc(OCCOC)cc3)ncc2F)c1 (library stock concentration (final ~1000-fold dilution): 10 mM), the “NF-kB SEAP reporter activity” value (RAW-Dual [2]; agonist: LPS (TLR4) 0.1 ug/mL) was 1.12, the “NF-kB SEAP reporter activity” value (RAW-Dual [2]; [6]) was 0.8 and the “NF-kB SEAP reporter activity” value (RAW-Dual [2]; [7]) was 0.545. The “NF-kB SEAP reporter activity” value (RAW-Dual [2]; [8]) was 0.672.

With Cc1cnc(Nc2ccc(N3CCN(C)CC3)cc2)nc1Nc1cccc(S(=O)(=O)NC(C)(C)C)c1 the “NF-kB SEAP reporter activity” value (RAW-Dual [1]; [4]) was 1.01 and the “NF-kB SEAP reporter activity” value (RAW-Dual [1]; [5]) was 0.945.

For C=CC(=O)Nc1cccc(Sc2nc(Nc3ccc(N4CCN(C)CC4)cc3)ncc2Cl)c1, the “NF-kB SEAP reporter activity” value (RAW-Dual [1]; [4]) was 0.33 and the “NF-kB SEAP reporter activity” value (RAW-Dual [1]; [5]) was 0.408.
